Experimental findings from ChEMBL document CHEMBL3988442, “University of Dundee, Small-Polar-MMV Screening Library” (2021) are described below.

What all share (set-up): scale not given: direction of the effect not stated beside the values
The target of experiment [1] is Protein translocase subunit SecA (Escherichia coli (strain K12)) (UniProt P10408). As to the kind of experiment: Assay to Identify E. coli SecA ATPase Inhibitors. As to conditions: 30 µM. The class given is functional.
The target of experiment [2] is T1, Ubiquitin-activating enzyme e1, putative (Leishmania donovani (strain BPK282A1)) (UniProt E9BSI1).
T1 sequence (whole entry): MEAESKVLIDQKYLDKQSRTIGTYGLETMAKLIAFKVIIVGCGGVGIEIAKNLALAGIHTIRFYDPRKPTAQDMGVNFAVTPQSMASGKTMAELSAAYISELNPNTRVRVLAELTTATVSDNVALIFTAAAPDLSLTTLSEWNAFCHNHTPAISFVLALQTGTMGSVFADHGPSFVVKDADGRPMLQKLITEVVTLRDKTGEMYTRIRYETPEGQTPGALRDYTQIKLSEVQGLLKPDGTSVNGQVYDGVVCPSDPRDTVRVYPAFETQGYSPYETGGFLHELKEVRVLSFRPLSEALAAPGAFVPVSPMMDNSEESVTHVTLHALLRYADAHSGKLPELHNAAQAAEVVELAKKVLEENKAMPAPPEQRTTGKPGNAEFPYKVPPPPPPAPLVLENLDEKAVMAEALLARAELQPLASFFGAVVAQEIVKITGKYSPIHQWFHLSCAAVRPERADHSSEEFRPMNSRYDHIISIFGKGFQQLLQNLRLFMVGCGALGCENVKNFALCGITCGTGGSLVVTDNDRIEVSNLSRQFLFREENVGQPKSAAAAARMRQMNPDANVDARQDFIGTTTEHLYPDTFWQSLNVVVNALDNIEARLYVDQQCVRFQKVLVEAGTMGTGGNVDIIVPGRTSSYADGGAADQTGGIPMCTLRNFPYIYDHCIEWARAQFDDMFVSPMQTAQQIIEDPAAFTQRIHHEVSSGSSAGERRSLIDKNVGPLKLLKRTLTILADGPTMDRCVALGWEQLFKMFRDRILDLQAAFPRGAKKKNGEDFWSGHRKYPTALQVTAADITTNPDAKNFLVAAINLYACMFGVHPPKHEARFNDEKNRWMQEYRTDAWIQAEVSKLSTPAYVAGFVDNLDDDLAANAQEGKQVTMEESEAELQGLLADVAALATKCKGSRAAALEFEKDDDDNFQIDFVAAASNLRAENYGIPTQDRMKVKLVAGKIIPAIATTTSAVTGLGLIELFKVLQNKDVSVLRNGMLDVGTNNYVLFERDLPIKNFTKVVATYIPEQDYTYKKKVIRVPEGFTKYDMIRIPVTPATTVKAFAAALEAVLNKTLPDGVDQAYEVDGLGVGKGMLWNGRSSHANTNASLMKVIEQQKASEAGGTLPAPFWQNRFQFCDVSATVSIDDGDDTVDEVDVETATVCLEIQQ
As to the kind of experiment: Leishmania donovani Ubiquitin Activating Enzyme (LdE1). In kind it is functional. As to conditions: 30 µM.

The target of experiment [3] is AMP-activated protein kinase, AMPK (Homo sapiens) (UniProt P54646+O43741+P54619+Q9UGJ0+Q9Y478+Q13131+Q9UGI9). As to the kind of experiment: AMP-dependent Kinase enzyme assay. An in vitro enzyme assay that detects ADP turnover that is directly proportional to AMPK activity. This uses naive AMPK that is activated during the assay with MK-8722. The class given is functional. As to conditions: 30 µM.

The target in experiment [4] is Sialic acid-binding Ig-like lectin 9 (Homo sapiens) (UniProt Q9Y336). As to the kind of experiment: Hs-Siglec9 ALPHAscreen SOP 20170721. As to conditions: 10 µM. On the technique in general: Alpha assays give light when donor and acceptor beads are brought close together.
Sequence of Sialic acid-binding Ig-like lectin 9 (Homo sapiens) (Q9Y336 whole entry): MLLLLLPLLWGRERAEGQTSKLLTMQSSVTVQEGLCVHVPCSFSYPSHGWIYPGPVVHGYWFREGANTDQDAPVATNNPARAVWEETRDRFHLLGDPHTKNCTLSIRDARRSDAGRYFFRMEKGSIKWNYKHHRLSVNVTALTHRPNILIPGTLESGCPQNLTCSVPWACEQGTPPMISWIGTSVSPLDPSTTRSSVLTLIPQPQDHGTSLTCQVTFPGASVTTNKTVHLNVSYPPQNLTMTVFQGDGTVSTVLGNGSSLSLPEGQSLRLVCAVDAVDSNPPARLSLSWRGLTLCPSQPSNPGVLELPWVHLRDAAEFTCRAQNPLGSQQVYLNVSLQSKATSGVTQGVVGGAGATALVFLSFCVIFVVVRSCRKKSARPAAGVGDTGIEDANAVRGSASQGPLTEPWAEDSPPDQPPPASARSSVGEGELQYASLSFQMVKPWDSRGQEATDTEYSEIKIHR
The subject of experiment [5] is Trypanosoma cruzi. As to the kind of experiment: Trypanosoma cruzi phosphomannomutase and mannose-1-phosphate guanylyltransferase assay. In kind it is functional. The conditions noted are these: 10 µM.
Experiment [6] concerns the target T2, Arginase-2, mitochondrial (Homo sapiens) (UniProt P78540).
T2 sequence (whole entry): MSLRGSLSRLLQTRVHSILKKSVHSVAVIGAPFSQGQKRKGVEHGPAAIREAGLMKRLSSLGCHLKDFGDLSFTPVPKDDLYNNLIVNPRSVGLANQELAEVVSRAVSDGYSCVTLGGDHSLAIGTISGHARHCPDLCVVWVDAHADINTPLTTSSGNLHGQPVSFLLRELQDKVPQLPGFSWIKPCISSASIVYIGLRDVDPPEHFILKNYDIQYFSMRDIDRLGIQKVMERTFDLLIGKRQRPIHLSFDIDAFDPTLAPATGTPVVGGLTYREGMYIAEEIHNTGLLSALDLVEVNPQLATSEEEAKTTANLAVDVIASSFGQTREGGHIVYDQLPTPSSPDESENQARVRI
As to the kind of experiment: in vitro enzyme assay to detect the production of urea directly proportional to the activity of Arginase II. Also: in the data most compounds retested in dose-response had high values. The class given is functional. The conditions noted are these: 33.3 µM.

The target in experiment [7] is T3, Proteasome subunit beta (Trypanosoma cruzi) (UniProt O96673).
T3 sequence (whole entry): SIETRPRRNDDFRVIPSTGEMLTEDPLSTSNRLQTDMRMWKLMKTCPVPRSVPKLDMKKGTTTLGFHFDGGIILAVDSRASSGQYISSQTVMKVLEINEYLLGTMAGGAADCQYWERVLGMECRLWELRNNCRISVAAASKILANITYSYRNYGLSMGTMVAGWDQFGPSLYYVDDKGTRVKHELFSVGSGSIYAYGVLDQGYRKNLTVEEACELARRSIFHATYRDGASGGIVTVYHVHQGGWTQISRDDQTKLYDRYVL
As to the kind of experiment: Trypanosoma cruzi proteasome chymotrypsin-like activity (TcProtChymo) assay. Also: in the data most compounds retested in dose-response had high values. In kind it is functional. As to conditions: 9.37 µM.

Experiment [8] is filed under the species Homo sapiens. As to the kind of experiment: To identify inhibition of the IFN signalling (Jak-Stat) pathway via expression of an eGFP reporter gene under the control of an IFN-stimulated response element (ISRE) containing MxA promoter. The class given is functional. The conditions noted are these: 30 µM. (A reporter such as luciferase makes a cellular process visible.)

The target of experiment [9] is T4, Tyrosyl-tRNA synthetase, putative (Trypanosoma cruzi (strain CL Brener)) (UniProt Q4DSP6).
T4 sequence (whole entry): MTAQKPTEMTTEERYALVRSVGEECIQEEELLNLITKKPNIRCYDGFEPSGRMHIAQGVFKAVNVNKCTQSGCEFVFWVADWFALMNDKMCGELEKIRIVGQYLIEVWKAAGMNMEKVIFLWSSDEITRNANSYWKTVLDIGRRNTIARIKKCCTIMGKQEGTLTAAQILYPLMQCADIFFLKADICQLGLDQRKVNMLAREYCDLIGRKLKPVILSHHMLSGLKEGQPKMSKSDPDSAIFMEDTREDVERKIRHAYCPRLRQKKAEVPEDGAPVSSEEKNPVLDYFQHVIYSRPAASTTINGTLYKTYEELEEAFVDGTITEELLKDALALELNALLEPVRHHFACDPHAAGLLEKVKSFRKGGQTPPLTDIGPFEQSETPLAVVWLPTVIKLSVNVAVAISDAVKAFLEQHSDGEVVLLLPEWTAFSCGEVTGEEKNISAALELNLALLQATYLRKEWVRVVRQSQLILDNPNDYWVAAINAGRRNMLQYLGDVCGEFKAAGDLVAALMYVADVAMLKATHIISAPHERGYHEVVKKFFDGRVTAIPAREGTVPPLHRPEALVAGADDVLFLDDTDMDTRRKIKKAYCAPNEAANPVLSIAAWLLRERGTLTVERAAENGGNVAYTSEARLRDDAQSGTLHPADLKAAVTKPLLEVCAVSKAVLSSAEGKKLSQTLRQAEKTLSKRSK
As to the kind of experiment: Trypanosoma cruzi tyrosyl tRNA synthetase (TcYRS) _High Tyrosine SOP. Also: in the data most compounds retested in dose-response had high values. In kind it is functional. As to conditions: 30 µM.

Experiment [10] has as its target T4, Tyrosyl-tRNA synthetase, putative (Trypanosoma cruzi (strain CL Brener)). As to the kind of experiment: Trypanosoma cruzi tyrosyl tRNA synthetase (TcYRS) SOP. The class given is functional. As to conditions: 30 µM.
In experiment [11] the target is Chromo domain-containing protein 1 (Saccharomyces cerevisiae (strain ATCC 204508 / S288c) (Baker's yeast)) (UniProt P32657). As to the kind of experiment: ScCHD-1 Enzyme Inhibition Assay. Also: in the data most compounds retested in dose-response had high values. In kind it is functional. As to conditions: 30 µM.
Sequence of Chromo domain-containing protein 1 (Saccharomyces cerevisiae (strain ATCC 204508 / S288c) (Baker's yeast)) (P32657 whole entry, the tested form may be a part): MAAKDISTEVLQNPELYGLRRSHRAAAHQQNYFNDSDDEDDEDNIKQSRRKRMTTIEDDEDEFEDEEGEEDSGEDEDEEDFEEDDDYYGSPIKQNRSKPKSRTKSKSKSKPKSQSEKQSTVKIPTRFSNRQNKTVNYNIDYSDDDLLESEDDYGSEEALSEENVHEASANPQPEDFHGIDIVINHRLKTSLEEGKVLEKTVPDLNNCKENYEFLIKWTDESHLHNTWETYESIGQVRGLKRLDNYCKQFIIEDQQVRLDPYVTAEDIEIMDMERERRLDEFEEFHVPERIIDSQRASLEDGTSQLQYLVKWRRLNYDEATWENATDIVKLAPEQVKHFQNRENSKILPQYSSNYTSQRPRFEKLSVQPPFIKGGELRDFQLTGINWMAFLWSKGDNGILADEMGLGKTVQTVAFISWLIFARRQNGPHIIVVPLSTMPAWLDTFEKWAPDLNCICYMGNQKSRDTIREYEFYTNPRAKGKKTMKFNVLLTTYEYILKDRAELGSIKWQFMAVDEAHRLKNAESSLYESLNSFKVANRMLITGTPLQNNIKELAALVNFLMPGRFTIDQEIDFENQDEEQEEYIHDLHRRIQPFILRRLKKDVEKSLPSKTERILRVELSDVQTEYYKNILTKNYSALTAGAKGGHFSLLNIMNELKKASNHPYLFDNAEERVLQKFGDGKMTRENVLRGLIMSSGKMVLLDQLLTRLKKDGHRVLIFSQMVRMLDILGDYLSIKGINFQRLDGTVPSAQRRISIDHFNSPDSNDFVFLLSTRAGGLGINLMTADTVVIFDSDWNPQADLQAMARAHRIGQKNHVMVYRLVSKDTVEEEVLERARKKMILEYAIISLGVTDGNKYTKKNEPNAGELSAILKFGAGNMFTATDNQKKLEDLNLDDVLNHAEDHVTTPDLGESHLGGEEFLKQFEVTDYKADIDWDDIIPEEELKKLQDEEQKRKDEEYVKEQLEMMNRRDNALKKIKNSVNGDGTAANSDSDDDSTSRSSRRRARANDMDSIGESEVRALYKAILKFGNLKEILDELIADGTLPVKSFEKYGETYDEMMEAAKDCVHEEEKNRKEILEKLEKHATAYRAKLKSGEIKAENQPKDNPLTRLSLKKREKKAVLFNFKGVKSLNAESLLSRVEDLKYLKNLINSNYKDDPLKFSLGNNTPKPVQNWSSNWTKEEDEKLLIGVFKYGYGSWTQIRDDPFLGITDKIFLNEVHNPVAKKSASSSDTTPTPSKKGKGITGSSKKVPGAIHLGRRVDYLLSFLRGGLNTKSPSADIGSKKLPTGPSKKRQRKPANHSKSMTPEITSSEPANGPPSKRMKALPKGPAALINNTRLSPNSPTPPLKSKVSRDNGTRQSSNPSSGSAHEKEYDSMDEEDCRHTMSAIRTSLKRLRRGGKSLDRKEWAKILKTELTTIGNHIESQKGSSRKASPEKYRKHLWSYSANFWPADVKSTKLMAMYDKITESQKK

For some of these results: Potency and affinity values are given separately.

Sequence of Protein translocase subunit SecA (Escherichia coli (strain K12)) (P10408 whole entry): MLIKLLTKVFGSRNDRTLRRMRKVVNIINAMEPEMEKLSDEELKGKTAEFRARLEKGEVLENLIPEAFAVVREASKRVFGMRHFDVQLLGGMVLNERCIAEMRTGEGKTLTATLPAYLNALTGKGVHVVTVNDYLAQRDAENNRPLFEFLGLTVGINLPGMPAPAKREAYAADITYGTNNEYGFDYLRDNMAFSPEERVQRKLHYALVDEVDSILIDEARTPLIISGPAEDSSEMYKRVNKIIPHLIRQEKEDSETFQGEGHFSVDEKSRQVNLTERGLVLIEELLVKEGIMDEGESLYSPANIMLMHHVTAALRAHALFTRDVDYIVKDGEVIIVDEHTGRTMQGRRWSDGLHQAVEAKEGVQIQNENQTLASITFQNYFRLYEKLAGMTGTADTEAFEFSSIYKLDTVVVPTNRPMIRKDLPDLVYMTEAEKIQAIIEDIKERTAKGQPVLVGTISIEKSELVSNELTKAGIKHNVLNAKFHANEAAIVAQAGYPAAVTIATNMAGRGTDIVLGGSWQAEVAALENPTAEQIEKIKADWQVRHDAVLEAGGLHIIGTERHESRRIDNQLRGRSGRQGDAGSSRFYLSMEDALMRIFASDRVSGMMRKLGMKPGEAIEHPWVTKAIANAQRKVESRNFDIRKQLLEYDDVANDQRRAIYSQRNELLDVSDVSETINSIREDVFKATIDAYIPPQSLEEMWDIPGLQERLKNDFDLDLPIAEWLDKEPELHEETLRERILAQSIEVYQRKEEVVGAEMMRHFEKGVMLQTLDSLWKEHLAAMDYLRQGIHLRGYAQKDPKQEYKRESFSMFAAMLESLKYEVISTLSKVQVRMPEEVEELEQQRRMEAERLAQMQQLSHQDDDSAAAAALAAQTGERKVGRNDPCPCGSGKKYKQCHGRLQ

As to `Cc1nccn1-c1cc(CNC(=O)CCC2CCCO2)ccn1` (stereo unspecified), the Percent Effect in [1] is -0.34%; in experiment [2], 26.3%; in experiment [3], 1.23%; in experiment [4], -7.85%; in experiment [5] it was 3.08%; in experiment [6], 1.8%. The Percent Effect in experiment [7] was 18.9%; in [8] it was 3.69%; in experiment [9], 8.37%; in experiment [10] it was 28.4%; in experiment [11], -9.77%.
As for `CC(C)c1ncc(CN2CCCC(CO)C2)cn1` (stereo unspecified), the Percent Effect in experiment [1] was -1.56%; in experiment [2], 1.35%; in [3], 11.1%; in experiment [4], 9.9%; in [5] it was -6.32%; in experiment [6] it was 1.16%. For the same compound, the Percent Effect is 3.59% in experiment [7]; -1.15% in experiment [8]; 1.07% in experiment [9]; 1.3% in experiment [10]; -0.548% in experiment [11].
Consider `Cn1ncc2c(N3CCN(C(N)=O)CC3)nc(C3CCCC3)nc21`, for which the Percent Effect was -1.31% in experiment [1]; 1.39% in experiment [2]; 27.7% in [3]; -4.81% in [4]; -7.29% in experiment [5]; 0.883% in experiment [6]. Moreover, the Percent Effect in experiment [7] was 18.4%; in experiment [8] it was 25.9%; in [9], 1.05%; in experiment [10] it was -7.69%; in experiment [11], -4.35%.
With `O=C(NCCCn1ccnc1)N1CCCC1c1ccncc1` (stereo unspecified), the Percent Effect in experiment [1] was -1.66%; in [2], -2.67%; in experiment [3], -1.97%; in experiment [4] it was -2.62%; in [5] it was -5.36%; in experiment [6], 1.56%. For the same compound, the Percent Effect in experiment [7] is -1.57%; in experiment [8], -1.17%; in experiment [9] it was -0.546%; in experiment [10], 1.24%; in [11], 5.86%.
In the case of `COc1cccc(CNC(=O)N2CCN(Cc3cc(C)on3)CC2)c1`, the Percent Effect was -1.41% in [1]; 15.2% in [2]; -1.11% in experiment [3]; -7.32% in [4]; -6.33% in experiment [5]; 0.38% in [6]. The Percent Effect was 1.39% in experiment [7]; 25.8% in experiment [8]; 5.42% in experiment [9]; 11.4% in experiment [10]; -5.16% in experiment [11].
As to `Cc1nc(C)n(C2CCCN(C(=O)CCCn3ccnc3)C2)n1` (stereo unspecified), the Percent Effect was -8.21% in [1]; 0% in experiment [2]; 0.109% in experiment [3]; 0.244% in experiment [4]; -3.91% in experiment [5]; 2.92% in experiment [6]. The Percent Effect in experiment [7] is 10.4%; in [8] it was 5.38%; in experiment [9], 4.95%; in [10], 3.66%; in experiment [11] it was -1.65%.
With `Cn1nnc2cc(C(=O)N3CCCC3Cc3ccccc3)ccc21` (stereo unspecified), the Percent Effect in [1] is -4.28%; in experiment [2], 2.74%; in experiment [3] it was 2.56%; in [4] it was 2.89%; in [5], 4.11%; in [6], -3.18%. In addition, the Percent Effect in experiment [7] is 5.68%; in experiment [8], 7.53%; in experiment [9] it was 0%; in experiment [10], 5%; in experiment [11], -4.61%.
For the compound `CN1CCCN(C(=O)c2ccc3c(c2)nc(N2CCOCC2)n3C)CC1`, the Percent Effect in [1] is -0.416%; in [2] it was 4.17%; in [3], -3.77%; in experiment [4] it was -0.695%; in [5], -3.6%; in [6] it was -0.883%. For the same compound, the Percent Effect in [7] was 18.2%; in experiment [8], 21.6%; in experiment [9], 2.1%; in experiment [10], 2.56%; in experiment [11], -1.63%.
`Cn1cc(CNCCn2cccn2)c(-c2cccnc2)n1`: the Percent Effect in experiment [1] was -3.75%; in experiment [2] it was 0%; in [3], -3.89%; in [4], -4.32%; in [5] it was -1.66%; in [6], 0.744%. Besides, the Percent Effect in [7] was 13.8%; in experiment [8] it was -1.72%; in experiment [9], -1.07%; in experiment [10] it was 1.24%; in experiment [11] it was 2.43%.
Consider `C[C@H]1C[C@@H]2CCN(C(=O)c3ccncn3)C[C@H]2O1`, for which the Percent Effect in experiment [1] is -5.91%; in [2] it was 0%; in experiment [3], -1.04%; in [4] it was -0.649%; in [5], 1.56%; in [6], 2.08%. Moreover, the Percent Effect in experiment [7] is 1.27%; in [8], -2.6%; in experiment [9], 5.94%; in experiment [10] it was 8.54%; in experiment [11], -3.12%.
Regarding `CCC1CN(CCNC(C)=O)CCN1CCOC` (stereo unspecified), the Percent Effect in [1] was -0.705%; in experiment [2], 16.2%; in experiment [3], -10.5%; in experiment [4], -8.99%; in [5], -2.74%; in [6], -4.81%. The Percent Effect was 18.2% in experiment [7]; 5.73% in experiment [8]; 7.39% in experiment [9]; 13.6% in experiment [10]; -5.61% in experiment [11].
